Screening data from PubChem.
The list is not random: actives were taken first. Their share in the collection is about 1.5%.
BRCA1 expr act: BRCA1 expression activation; MCF7-BRCA1-FFLuc reporter, luminescence, 48 h; response scale: scaled: vehicle 0%, 10 µM genistein 100%; AID 624202; actives 1.1% (n = 380,000); Potency, µM (top dose mostly 46.1 µM), for the others: top-dose activation, hits mostly activators; further: potency means the concentration at half of the fitted maximal effect; nearly all actives have a fitted effect of over 80% in size
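Reporter cells (MCF7, BRCA1 promoter-firefly luciferase) received library compounds across a concentration series for 48 h. End-point luminescence was measured and concentration-effect curves derived after normalization.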
mIDH1 inhibitor: human IDH1 R132H inhibition. O75874. IDH1-R132H enzyme, NADPH consumption, diaphorase/resazurin fluorescence. Potency, µM (doses to about 76.6 µM), without a hit: at the top dose activity change, negative = inhibition, hits mostly inhibitors. actives 0.093% (n = 390,000); further: potency means the concentration at half of the fitted maximal effect; on the % scale 0 is the no-effect control and ±100 the full control effect; nearly all actives have a fitted effect of over 65% in size
Target sequence (O75874 whole entry R132H, stated change not applied): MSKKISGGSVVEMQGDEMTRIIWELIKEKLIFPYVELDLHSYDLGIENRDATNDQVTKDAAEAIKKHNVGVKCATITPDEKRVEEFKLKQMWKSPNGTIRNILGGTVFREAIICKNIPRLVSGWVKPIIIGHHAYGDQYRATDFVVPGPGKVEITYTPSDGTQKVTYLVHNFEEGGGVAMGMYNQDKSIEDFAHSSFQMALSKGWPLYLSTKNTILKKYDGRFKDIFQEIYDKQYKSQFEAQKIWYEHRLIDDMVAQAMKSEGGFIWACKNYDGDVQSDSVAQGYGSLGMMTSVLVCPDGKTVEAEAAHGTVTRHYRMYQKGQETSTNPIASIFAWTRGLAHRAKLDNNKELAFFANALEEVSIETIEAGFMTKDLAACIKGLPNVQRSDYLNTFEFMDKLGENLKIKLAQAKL
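IDH1-R132H (0.5 ug/mL) preincubated 30 min with compound, then NADPH (0.016 mM) and alpha-KG (2 mM) added; 80 min at RT, pH 7.5. Remaining NADPH coupled via diaphorase/resazurin to fluorescence (540/590 nm); concentration-response curves normalized to no-enzyme control.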
gsp ag: activates gsp, the McCune-Albright syndrome mutation; gsp mutant cells, cAMP HTRF, 30 min; Potency, µM (series often up to 76.9 µM), for the others: at the highest dose activation (cAMP increase), most hits filed as activators; actives 0.13% (n = 340,000); AID 624287; active means well fitted activation curve with a large enough effect; inconclusive means small, poorly fitted or top-dose-only effect, or another doubt; inactive means no such curve, though single readings can be large or run the other way; cell line not stated here;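 further: phosphodiesterase inhibitor Ro 20-1724 added with compounds to block cAMP breakdown; potency means the concentration at half of the fitted maximal effect; nearly all actives have a fitted effect of over 60% in size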
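Cells in DMEM/10% FBS with G418 were pretreated with compounds in DMSO plus […] (300 uM stock) for 30 min at 37C. cAMP was measured by HTRF (cAMP-d2 plus anti-cAMP antibody-K) after 30 min at room temperature.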
gsp antagonist: gsp mutant antagonism | actives 0.4% (n = 340,000) | Potency, µM (titrated, usually from 76.9 µM), for inactives: top-dose activity change, negative = inhibition, hits mostly inhibitors | gsp-mutant cells, cAMP HTRF, 30 min; calls by dose curve; cell line not stated here;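 further: intracellular cAMP measured with PDE inhibitor Ro 20-1724 present during compound exposure; potency means the concentration at half of the fitted maximal effect; on the % scale 0 is the no-effect control and ±100 the full control effect; nearly all actives have a fitted effect of over 65% in size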
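Cells in G418 medium, seeded 16-24 h, 37C; buffer exchange to DPBS + 1 mM CaCl2, 0.5 mM MgCl2, 0.05% BSA; cpds in DMSO + […] (300 uM stock), 30 min 37C; HTRF cAMP detection.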
IL-2 act: IL-2 activation | AID 652025 | activation, % (series mostly up to about 46 µM) | actives 0.065% (n = 360,000) | IL-2 activation reporter assay, cell-based qHTS; stimulated with anti-CD3/CD4/CD28 beads; in transgenic mouse T cells; in the data active means activation above about 50%; inconclusive means mostly about 30% to 49%; further: 0% is about no effect
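Screening format: compound pinned onto unstimulated transgenic mouse T cells, 60 min incubation, then anti-CD3/anti-CD4/anti-CD28 bead stimulation for 18 hours at 37 degrees C, followed by EGFP and DsRed detection.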
* marks the source's active call; other numbers are inactive results; ? = inconclusive; . = no result shown; [ ] = dose if it differs, or a comment. Unless noted, the call rests on the fitted dose curve; in most records, active means well fitted curve in the direction sought with a large enough effect; inconclusive means small, poorly fitted or top-dose-only effect, or another doubt; inactive means no such curve, though single readings can be large; an effect the other way counts as inactive or inconclusive.

SMILES	BRCA1 expr act	mIDH1 inhibitor	gsp ag	gsp antagonist	IL-2 act
Nc1nc(-c2cccc(Br)c2)cs1	11µM*	-10%	-1%	-7%	-1
Cc1cc(Cl)c(S(=O)(=O)NC2CCCC2)cc1OCC(=O)NC1CCCCC1	-7%[1.84 µM]	2%	-26%	28µM*	-3
CC(C)N(Cc1ccccc1)C(=O)c1nc(-c2ccc(Cl)cc2)n2c1CCCCC2	.	-11%	.	.	.
Cc1ccc(CN2CCCn3nc(C(=O)NCCc4ccccc4Cl)cc3C2=O)cc1	.	2%	.	.	.
O=C(Nc1cccc(C(=O)O)c1)/C(=C\c1ccc2c(c1)OCO2)NC(=O)c1ccc(Br)o1	8.9µM*	4%	0%[15.4 µM]	4%	2
CC(=Nc1ccccc1)C1=C(O)C(Cc2ccc(O)cc2)NC1=O (configuration not stated)	?	2%	3%	3%	-5
COc1ccc(CCNC(=O)c2cc(S(=O)(=O)N3CCC4(CC3)OCCO4)ccc2F)cc1OC	-16%	0%	?	11µM*	-3
O=C(Nc1ccc(CN2CCOCC2)cc1)c1ccc(Cl)cc1	13µM*	11%	3%	-1%	-4
CCOC(=O)CNC(c1ccccc1)c1cc(Br)ccc1NC(=O)c1ccc(Cl)cc1 (configuration not stated)	.	-8%	.	.	.
Cc1ccc(C(=O)Nc2nnc(COc3ccccc3)s2)cc1	-20%	4%	?	27%	1
COc1cc2nc(N3CCN(C)CC3)nc(NC(C)C)c2cc1OC	4%	.	.	.	.
COCC(C)NC(=O)c1cc(-c2cccc(OC)c2)on1 (configuration not stated)	10µM*	4%	-34%	-14%	0
CCOc1ccc(Nc2nc3c(C)cccc3cc2C#N)cc1	0%	8%	9%[15.4 µM]	-1%	57*
COC(=O)c1c(-c2ccc(S(C)(=O)=O)cc2)sc2cc(OC)ccc12	6.3µM*	11%	?	-24%	-1
C/C(N)=C(/C#N)C(=O)CSc1nnc(Nc2c(C)cccc2C)s1	-3%	10%	1%	-2%	0
COC(=O)c1cccc(NC(=O)c2ccc(OC)c(Cl)c2)c1	5µM*	-6%	16%	-14%	-2
COC(=O)C1C(=O)c2c([nH]c(C(=O)OC3CCCCC3)c2C)CC1C (configuration not stated)	5µM*	-6%	-66%	10%	-3
CCCNC(=O)c1cc(Cl)c(NC(=O)C2=C(C)OCCS2)cc1OC	39%	-10%	-1%	-15%	-1
COc1ccc(-c2cc(NCc3ccc(C)cc3)n3cnnc3n2)cc1	-28%	8%	.	.	.
CC(=O)c1ccc(NC(=O)C2CCC(CNS(=O)(=O)c3cccs3)CC2)cc1 (configuration not stated)	.	-2%	.	.	.
Cn1sc(NC(=O)c2cccc(Cl)c2)nc1=O	?	9%	15%	28µM*	-3
CCOC(=O)C(C)Nc1ncnc2onc(C)c12 (configuration not stated)	.	-1%	.	.	.
COC(=O)c1ccc(NC(=O)C2CCN(c3ncnc4c3nc3n4CCCCC3)CC2)cc1	.	-1%	.	.	.
CCOc1ccc2c(c1)c(=O)c(C(=O)c1ccc(CC)cc1)cn2CC(=O)Nc1ccccc1C	12%	-5%	.	.	.
Cc1ccc(SCCN2CCC(C)CCC2=O)cc1 (configuration not stated)	8.9µM*	5%	.	1%	0
SMILES	BRCA1 expr act	mIDH1 inhibitor	gsp ag	gsp antagonist	IL-2 act
Cc1noc(C)c1C(=O)OCC(=O)c1c(N)n(CC(C)C)c(=O)n(C)c1=O	-25%	-2%	32µM*	20%	0
COc1ccc(C(=O)CC(=O)c2ccc(OC)cc2)cc1	48%	3%	-4%[15.4 µM]	-15%	-1
Nc1nonc1-n1nnc(C(=O)N/N=C/c2cccnc2)c1CSc1ccc(Cl)cc1	-48%	0%	-7%	35µM*	-5
Cc1ccc(C)c(Cn2c(=O)n(Cc3ccccc3)c(=O)c3sc4ccccc4c32)c1	9%	12%	.	.	.
COc1ccc2[nH]c(-c3ccccc3)cc2c1	3.5µM*	-3%	6%[15.4 µM]	-5%	-1
O=C(Nc1ccc2c(c1)OCO2)N1CCN(S(=O)(=O)c2ccc(Cl)cc2)CC1	62%	2%	-24%	-1%	-1
CC(=C/c1ccccc1)/C=C1/SC(N2CCOCC2)=NC1=O	11µM*	7%	-5%[15.4 µM]	-13%	2
Cc1cc(Br)ccc1OCc1nnc(-c2ccccc2)o1	13µM*	4%	-13%	?	2
CC1CCCC(NC(=O)/C=C/c2c(F)cccc2Cl)C1C (configuration not stated)	11µM*	0%	-3%	-11%	-1
CCOC(=O)c1cccc(NC(=O)CC2C(=O)N(c3ccc(OC)cc3)C(=O)N2C2CCCC2)c1 (configuration not stated)	.	15%	.	.	.
c1ccc(CN=C2NN=C(c3ccccc3)CS2)cc1	68%	-6%	-4%[15.4 µM]	-8%	-1
O=[N+]([O-])c1ccc2nc(-c3ccncc3)[nH]c2c1	?	7%	10µM*	-3%	0
C[N+](C)(C)CCNC(=O)c1ccccc1	12%	.	.	.	0
Cc1ccc(-c2nc(-c3ccncc3)no2)cc1C	?	-4%	-48%	6%	-2
CN(C)S(=O)(=O)c1ccc(C(=O)OCc2nnc(-c3ccccc3)o2)cc1	0%	13%	-1%[15.4 µM]	-9%	3
C[N+](C)(CCCCCI)c1ccc(/C=C/c2nc3ccccc3s2)cc1	-63%	.	.	.	.
CC(C)(C)c1nnc(NC(=S)Nc2ccccc2)s1	2.8µM*	-3%	-25%	-4%	-1
C/C(=N\Nc1nncc2ccccc12)c1ccc(O)cc1	?	0%	16%[15.4 µM]	-1%	1
CC(C)CC(=O)Nc1ccc2oc(-c3cccnc3)nc2c1	?	13%	-1%	3%	1
OCCNC(=S)NCCc1ccccc1	-3%	5%	-41%	15%	0
O=C(Nc1ccc(F)cc1)Nc1ccc2c(c1)OCO2	?	-6%	22%	-6%	0
O=C(NC1CCCC1)C1CC(c2ccc(F)cc2)=NO1 (configuration not stated)	10µM*	0%	30%	1%	-1
Clc1ccc(-c2nnc(C3CC3)o2)cc1	63%	4%	1%[15.4 µM]	-4%	-1
O=C(Nc1ccc2c(c1)OCO2)N1CCN(c2ccccc2Cl)CC1	10µM*	-3%	-24%	-8%	-1
Cc1c(C#N)c2ncn(Cc3ccccn3)c(=O)c2n1-c1ccccc1	0%	-2%	10%	28µM*	-2
Cc1ccc(-n2c(C)cc(/C=C3\NC(=O)NC3=O)c2C)c(C)c1	-9%	-20%	-2%[15.4 µM]	25%	67*
